Results published in PubChem BioAssay (NCI).
Where “and” joins values, the source holds several entries; their conditions need not be identical. Identical values can stand only once. Compounds without any hit were thinned out: in the full panel of roughly 83,000, 20% have a hit.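 Percent growth is the endpoint: 0 to 100 indicates growth inhibition (40 means 60% inhibition), 0 means no net growth, and negative values indicate cell death.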

What was measured:
Assay in all cases: NCI-60 one-dose screen, 48 h (100 = growth as untreated, 0 = no growth, -100 = all killed)
Conditions in all cases: 10 µM unless noted; active means growth percent below 10; inactive means the rest
SR leukemia = test system: SR leukemia
RPMI-8226 leukemia = test system: RPMI-8226 leukemia
OVCAR-8 ovarian = test system: OVCAR-8 ovarian
OVCAR-5 ovarian = test system: OVCAR-5 ovarian
OVCAR-4 ovarian = test system: OVCAR-4 ovarian
SK-OV-3 ovarian = test system: SK-OV-3 ovarian
IGROV1 ovarian = test system: IGROV1 ovarian
OVCAR-3 ovarian = test system: OVCAR-3 ovarian
HS 578T breast = test system: HS 578T breast
NCI/ADR-RES ovarian = test system: NCI/ADR-RES ovarian
T-47D breast = test system: T-47D breast
BT-549 breast = test system: BT-549 breast
MDA-MB-435 melanoma = test system: MDA-MB-435 melanoma
SW-620 colon = test system: SW-620 colon
HCT-116 colon = test system: HCT-116 colon
HCC-2998 colon = test system: HCC-2998 colon
KM12 colon = test system: KM12 colon
MCF7 breast = test system: MCF7 breast

Measured: growth

Cc1cc(=NO)cc(C)n1O
inactive: SR leukemia 72.5% | RPMI-8226 leukemia 103% | OVCAR-8 ovarian 111% | OVCAR-5 ovarian 117% | OVCAR-4 ovarian 106% | SK-OV-3 ovarian 104% | IGROV1 ovarian 114% | OVCAR-3 ovarian 104% | HS 578T breast 103% | NCI/ADR-RES ovarian 114% | T-47D breast 94.4% | BT-549 breast 82.8% | MDA-MB-435 melanoma 106% | SW-620 colon 100% | HCT-116 colon 97.3% | HCC-2998 colon 120% | KM12 colon 110%

COc1ccc(/C=C/C(=O)O)cc1OC
inactive: SR leukemia 110% and 106% | RPMI-8226 leukemia 102% and 106% | OVCAR-8 ovarian 108% and 103% | OVCAR-5 ovarian 106% and 109% | OVCAR-4 ovarian 105% and 113% | SK-OV-3 ovarian 103% and 107% | IGROV1 ovarian 104% and 115% | OVCAR-3 ovarian 108% and 104% | HS 578T breast 103% and 102% | NCI/ADR-RES ovarian 108% and 105% | T-47D breast 107% and 106% | BT-549 breast 107% and 111% | MDA-MB-435 melanoma 109% and 112% | SW-620 colon 103% and 102% | MCF7 breast 97.9% and 102% | HCC-2998 colon 119% and 102% | KM12 colon 109%

CC(=O)Nc1cscc1NC(C)=O
inactive: SR leukemia 90.1% | RPMI-8226 leukemia 95.8% | OVCAR-8 ovarian 107% | OVCAR-5 ovarian 91.9% | OVCAR-4 ovarian 100% | SK-OV-3 ovarian 103% | IGROV1 ovarian 99.2% | OVCAR-3 ovarian 102% | HS 578T breast 103% | NCI/ADR-RES ovarian 98.9% | T-47D breast 94.4% | BT-549 breast 90.3% | MDA-MB-435 melanoma 89.1% | SW-620 colon 97.6% | MCF7 breast 94.5% | HCT-116 colon 103% | HCC-2998 colon 94.1% | KM12 colon 106%

O=C(Nc1ccccc1)OCC(CN1CCCCC1)OC(=O)Nc1ccccc1 (stereo unspecified)
inactive: SR leukemia 82.9% | RPMI-8226 leukemia 90.6% | OVCAR-8 ovarian 92.8% and 95.1% | OVCAR-5 ovarian 105% and 96.7% | OVCAR-4 ovarian 76.4% and 104% | SK-OV-3 ovarian 89.4% and 93.8% | IGROV1 ovarian 68.8% and 98.3% | OVCAR-3 ovarian 91.2% and 101% | HS 578T breast 91.6% | NCI/ADR-RES ovarian 85.6% and 96.1% | T-47D breast 71.5% and 97% | BT-549 breast 69.7% and 102% | MDA-MB-435 melanoma 90.3% and 97.4% | SW-620 colon 104% and 96.9% | MCF7 breast 72.9% and 96% | HCT-116 colon 69.1% and 93.6% | HCC-2998 colon 94% and 98.4% | KM12 colon 93% and 101%

OC(CC(c1ccccc1)c1cccc2ccccc12)(c1ccccc1)c1ccccc1 (stereo unspecified)
inactive: SR leukemia 94.9% and 63.1% | RPMI-8226 leukemia 88.4% and 67.4% | OVCAR-8 ovarian 72.8% and 87.1% | OVCAR-5 ovarian 92.1% and 89.9% | OVCAR-4 ovarian 81.3% and 75.7% | SK-OV-3 ovarian 85.4% and 93.1% | IGROV1 ovarian 88.6% and 84.8% | OVCAR-3 ovarian 94.1% and 90.6% | HS 578T breast 84.4% and 86.6% | NCI/ADR-RES ovarian 76.2% and 70.3% | T-47D breast 64% and 81.8% | BT-549 breast 88.4% | MDA-MB-435 melanoma 96.9% and 88.9% | SW-620 colon 77% and 80.9% | MCF7 breast 79.1% and 79.3% | HCT-116 colon 58.9% and 46.3% | HCC-2998 colon 98.9% and 88.1% | KM12 colon 89.2% and 90.9%

O=C1c2cccnc2-c2ncccc21
inactive: SR leukemia 120% [100 µM] | RPMI-8226 leukemia 99.8% [100 µM] | OVCAR-8 ovarian 106% [100 µM] | OVCAR-5 ovarian 122% [100 µM] | OVCAR-4 ovarian 109% [100 µM] | SK-OV-3 ovarian 107% [100 µM] | IGROV1 ovarian 113% [100 µM] | OVCAR-3 ovarian 110% [100 µM] | HS 578T breast 89.5% [100 µM] | NCI/ADR-RES ovarian 102% [100 µM] | T-47D breast 98.9% [100 µM] | BT-549 breast 104% [100 µM] | MDA-MB-435 melanoma 103% [100 µM] | SW-620 colon 109% [100 µM] | MCF7 breast 109% [100 µM] | HCT-116 colon 107% [100 µM] | HCC-2998 colon 112% [100 µM] | KM12 colon 103% [100 µM]
